Data as given in PubChem BioAssay (NCATS).
Inconclusive results are not listed. Entries that show only a call come without a potency. Calls of active or inactive are those of the source. Unless noted, calls follow the shape of the dose curve; as a rule, active = well fitted curve in the direction sought with a large enough effect; inconclusive = small, poorly fitted or top-dose-only effect, or another doubt; inactive = no such curve, though single readings can be large; an effect the other way counts as inactive or inconclusive.

Columns and labels:
[1] = molecular target: Ferritin light chain (Equus caballus) (UniProt P02791); assay: qHTS Validation Assay for Identification of Novel General Anesthetics (AID 2323); also: series mostly up to about 77 µM
Summary of the method: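 Competitive displacement of the profluorescent anesthetic 1-AMA (50% saturated, PBS) from 10 uM apoferritin, 10 min, room temperature. Activity is normalized 380/535 nm fluorescence; concentration-response fitted with a four-parameter Hill equation.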

[2] = molecular target: ATP-dependent DNA helicase Q1 (Homo sapiens) (UniProt P46063); assay: qHTS Validation Assay for Inhibitors of RecQ-Like Dna Helicase 1 (RECQ1) (AID 2353)
Summary of the method: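 50 nM RECQ1T1 preincubated 15 min with compound in Tris pH 8.0 buffer with MgCl2, DTT, Tween-20 and 2.5 ug/ml poly(dI-dC); started with 200 nM TAMRA/BHQ-2 forked duplex and 2 mM ATP. Unwinding read as fluorescence (525/598 nm), two reads 2 h apart.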

[3] = Cytometric Cell-Based qHTS for Inhibitors of the mTORC1 Signaling Pathway in MEF (Tsc2-/-, p53-/-) Cells (AID 2660);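 also: percent of cells above a phospho-rpS6 to PI ratio cutoff in each well; series mostly up to about 38 µM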
Summary of the method: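 Percent of cells positive for normalized phospho-S6 staining is reported, with the cutoff set from rapamycin (7.5 nM) versus DMSO wells. Tsc2-/-, p53-/- MEFs received compound for 24 hrs.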

[4] = High Content Imaging Cell-Based qHTS for Inhibitors of the mTORC1 Signaling Pathway in MEF (Tsc2-/-, p53-/-) Cells (AID 2666);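 also: percent of cells scored positive for phospho-rpS6 Ser235/236 immunostaining by imaging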
Summary of the method: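 Phospho-rpS6 (Ser235/236) immunofluorescence, normalized and scored as % positive cells using rapamycin and DMSO controls, was read in empty-vector Tsc2-/-, p53-/- MEFs after 24 h compound exposure at 37 C; propidium iodide counted cells.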

[5] = High Content Imaging Cell-Based qHTS for Inhibitors of the mTORC1 Signaling Pathway in MEF Cells (AID 2667);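 also: Tsc2-/- p53-/- MEFs stably re-expressing wild-type Tsc2 exposed 24 h; series mostly up to about 38 µM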
Summary of the method: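 WT MEFs (Tsc2-/-, p53-/- re-expressing Tsc2), in DMEM + 10% FBS, were treated with compound for 24 h at 37 C. Cells were then fixed and stained for phospho-rpS6 Ser235/236 with propidium iodide as cell count. Values are % positive cells, with thresholds set against rapamycin-treated cells.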

[6] = Validation screen for small molecules that induce DNA re-replication in MCF 10A normal breast cells (AID 463097); also: nearly all actives have a fitted effect of over 60% in size; also: potency is read from the fitted curve at half-maximal effect
Summary of the method: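 Read-out is Hoechst total nuclear intensity by fluorescence scanning imager, flagging increased high-DNA-content nuclei. Compounds were incubated with MCF 10A cells for 48 hr (37 C, 5% CO2) before 40 min staining.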

[7] = molecular target: Ubiquitin carboxyl-terminal hydrolase 2 (Homo sapiens) (UniProt O75604); assay: qHTS Validation Assay for Inhibitors of Ubiquitin-specific Protease USP2a Using CHOP2 as the Reporter (AID 463106)
Summary of the method: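 USP2 core (10 nM final) was preincubated with compound 30 min at RT in pH 8.0 Tris/CaCl2/beta-ME/CHAPS buffer. Ub-CHOP2 and reporter substrate (25 nM final each) were then added, with fluorescence (Ex 485/Em 531) read after 60 min. Data were normalized to NEM full inhibition and fitted to concentration-response curves.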

[8] = molecular target: DNA polymerase III PolC-type (Bacillus subtilis (strain 168)) (UniProt P13267); assay: qHTS Validation Assay for the Inhibitors of DNA Replication in Gram-Positive Bacteria (AID 485295);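 also: reconstituted holoenzyme with PolC plus beta clamp SSB and primase; PicoGreen fluorescence of double-stranded DNA made on primed circular M13 template; series mostly up to about 57 µM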
Summary of the method: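 Double-stranded DNA product detected by PicoGreen fluorescence after EDTA quench. Compound incubated with B. subtilis holoenzyme (PolC, beta subunit, SSB, primase) before substrate addition; primed replication of M13Gori with dNTPs and NTPs at room temperature; DMSO defines 0% inhibition.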

[9] = molecular target: Tumor susceptibility gene 101 protein (Homo sapiens) (UniProt Q99816); assay: qHTS Validation Assay for Iinhibitors of HIV-1 Budding by Blocking the Interaction of PTAP/TSG101 (AID 485342; calls by dose curve)
Summary of the method: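 Fluorescence polarization of 50 nM FITC-PTAP peptide bound to 10 uM Tsg101 binding domain was read after 20 min room-temperature incubation with compounds, in 10 mM HEPES pH 7.5, 0.15 M NaCl, 0.01% Tween 20.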

[10] = molecular target: Beta-2 adrenergic receptor (Homo sapiens) (UniProt P07550); assay: qHTS validation assay of beta-arrestin-biased ligands of beta2-adrenergic receptor (AID 485366)
Summary of the method: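 Luminescence from a tTA-responsive luciferase, induced when recombinant beta-arrestin is recruited to recombinant beta2-AR, served as the agonism signal. Cells were exposed to compound for 18 hr at 37 degrees C; titrations spanned up to 46 microM.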

[11] = molecular target: Flap endonuclease 1 (Homo sapiens) (UniProt P39748); assay: qHTS Validation Assay for the Inhibitors of Human Flap endonuclease 1 (FEN1) (AID 488816)
Summary of the method: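 Human FEN1 (10 nM) preincubated 15 min at room temperature with compounds, then flap DNA substrate added at 50 nM final. Fluorescence read at 0 and 15 min; concentration-response fitted with four-parameter Hill equation.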

[12] = Cytometry Cell-Based qHTS for Inhibitors of the mTORC1 Signaling Pathway in MEF cells (AID 2668);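 also: Tsc2-/- p53-/- mouse embryonic fibroblasts stably re-expressing wild-type Tsc2; percent cells positive for phospho-rpS6 Ser235/236 relative to propidium iodide stain; series mostly up to about 38 µM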
Summary of the method: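 Phospho-rpS6 (Ser235/236) immunofluorescence over PI signal, scored as % positive cells using thresholds from 7.5 nM rapamycin and DMSO wells, after 24 h compound exposure of WT-Tsc2-rescued Tsc2-/-, p53-/- MEFs. PI cell count recorded for viability.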

[13] = qHTS Validation Assay to Find Inhibitors of Chronic Active B-Cell Receptor Signaling (AID 485345; active = well fitted curve in the direction sought with a large enough effect in the main read-out, with a control signal flat, not every such curve was filed as active)
Summary of the method: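 TMD8 ABC-DLBCL cells stably carrying doxycycline-inducible IkappaBalpha–green luciferase fusion plus unfused red luciferase; compounds 46 uM to 3 nM, 4 h at 37C with doxycycline. Corrected green/red luminescence ratio normalized to 10 uM MG-132 and basal cell wells; curves fitted.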

[14] = Quantitative high throughput screen for delayed death inhibitors of the malarial parasite plastid, 96 hour incubation (AID 488745); also: nearly all actives have a fitted effect of over 70% in size; also: potency is read from the fitted curve at half-maximal effect
Summary of the method: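 Growth of reporter-bearing P. falciparum in red cells is measured after 96 h with compound, covering two erythrocytic cycles. Luminescence from the integrated luciferase serves as the growth signal.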

[15] = Quantitative high throughput screen for delayed death inhibitors of the malarial parasite plastid, 48 hour incubation (AID 488752); also: nearly all actives have a fitted effect of over 65% in size; also: potency is read from the fitted curve at half-maximal effect
Summary of the method: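 One parasite generation (48 h, 37 C, 5% CO2) of luciferase-reporter P. falciparum in erythrocytes is run with test compound; decreased luminescence indicates inhibited growth.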

[16] = molecular target: Thioredoxin reductase 1, cytoplasmic (Rattus norvegicus) (UniProt O89049); assay: qHTS Assay for Substrates of Mammalian Selenoprotein Thioredoxin Reductase 1 (TrxR1) (AID 488772);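 also: NADPH fluorescence in the first read after selenite addition and not the 8 min delta; series mostly up to about 57 µM; a drop in NADPH fluorescence below the no-compound background marks a TrxR1 substrate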
Summary of the method: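 Quantitative HTS in Tris-HCl buffer at pH 7.5 with EDTA and Tween-20, using rat TrxR1, 400 uM NADPH and 400 uM selenite (final). A fall in initial NADPH fluorescence relative to background marked substrate behaviour.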

[17] = molecular target: Thioredoxin reductase 1, cytoplasmic (Rattus norvegicus) (UniProt O89049); assay: qHTS Assay for Inhibitors of Mammalian Selenoprotein Thioredoxin Reductase 1 (TrxR1) (AID 488773); settings: Potency: inhibition;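 also: drop in NADPH fluorescence over an 8 min run after selenite addition; series mostly up to about 57 µM; nearly all actives have a fitted effect of over 40% in size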
Summary of the method: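 Steps: enzyme (90 nM) plus NADPH (400 uM final), 5 min at ~22 deg C; compound added, 15 min; selenite (400 uM final) added; fluorescence followed for 8 min. Concentration-response curves derived from the normalized delta values.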

[18] = molecular target: ATP-dependent 6-phosphofructokinase (Trypanosoma brucei brucei) (UniProt O15648); assay: qHTS Validation Assay to Find Inhibitors of T. brucei phosphofructokinase (AID 485368); settings: outcome: dose series up to 57.5 µM
Summary of the method: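 Activity was normalized between 1x (1.25 nM) PFK wells as no inhibition and enzyme-free wells as full inhibition, from luminescence after ADP-Glo detection of ADP made from 0.5 mM F6P and 0.1 mM ATP over 45 min.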

Chain of Flap endonuclease 1 (Homo sapiens) (P39748 whole entry, looked up): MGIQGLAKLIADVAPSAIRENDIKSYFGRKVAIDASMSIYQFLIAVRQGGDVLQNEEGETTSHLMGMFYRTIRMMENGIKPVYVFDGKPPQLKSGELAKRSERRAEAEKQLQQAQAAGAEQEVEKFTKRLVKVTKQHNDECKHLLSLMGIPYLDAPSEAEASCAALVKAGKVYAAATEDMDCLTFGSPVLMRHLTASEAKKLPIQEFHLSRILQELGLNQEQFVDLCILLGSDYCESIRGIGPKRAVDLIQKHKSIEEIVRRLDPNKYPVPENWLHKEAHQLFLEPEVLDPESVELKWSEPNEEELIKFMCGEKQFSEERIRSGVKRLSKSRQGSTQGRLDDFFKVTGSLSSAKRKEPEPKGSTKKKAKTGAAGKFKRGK
Chain of Beta-2 adrenergic receptor (Homo sapiens) (P07550 whole entry, looked up): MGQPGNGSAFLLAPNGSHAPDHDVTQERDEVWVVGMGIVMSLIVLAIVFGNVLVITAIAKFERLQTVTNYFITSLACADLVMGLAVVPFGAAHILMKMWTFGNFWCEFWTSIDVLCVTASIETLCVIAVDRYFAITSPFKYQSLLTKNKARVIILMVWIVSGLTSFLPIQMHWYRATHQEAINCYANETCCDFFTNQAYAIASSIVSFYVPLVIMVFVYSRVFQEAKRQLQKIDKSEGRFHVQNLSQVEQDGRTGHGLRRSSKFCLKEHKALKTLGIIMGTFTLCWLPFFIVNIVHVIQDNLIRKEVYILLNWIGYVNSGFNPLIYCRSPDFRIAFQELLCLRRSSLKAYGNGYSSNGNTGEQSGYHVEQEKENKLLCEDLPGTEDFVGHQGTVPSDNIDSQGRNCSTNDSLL
Chain of Ubiquitin carboxyl-terminal hydrolase 2 (Homo sapiens) (O75604 whole entry, looked up): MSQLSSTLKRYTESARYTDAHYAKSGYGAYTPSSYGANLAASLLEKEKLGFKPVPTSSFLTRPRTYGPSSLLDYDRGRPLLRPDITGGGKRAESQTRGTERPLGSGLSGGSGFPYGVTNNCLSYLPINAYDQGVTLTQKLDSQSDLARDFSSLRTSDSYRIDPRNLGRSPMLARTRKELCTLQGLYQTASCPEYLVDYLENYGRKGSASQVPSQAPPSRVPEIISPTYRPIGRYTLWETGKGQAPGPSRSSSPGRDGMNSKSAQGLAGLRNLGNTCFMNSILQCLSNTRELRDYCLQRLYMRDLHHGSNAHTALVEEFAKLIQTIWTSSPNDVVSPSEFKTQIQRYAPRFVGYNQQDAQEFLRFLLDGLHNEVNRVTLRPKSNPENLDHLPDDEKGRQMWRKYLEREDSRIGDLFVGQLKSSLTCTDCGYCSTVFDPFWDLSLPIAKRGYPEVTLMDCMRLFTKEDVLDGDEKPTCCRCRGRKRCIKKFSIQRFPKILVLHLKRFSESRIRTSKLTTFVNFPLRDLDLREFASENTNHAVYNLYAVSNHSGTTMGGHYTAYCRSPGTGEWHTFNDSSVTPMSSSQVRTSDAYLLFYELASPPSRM
Chain of Thioredoxin reductase 1, cytoplasmic (Rattus norvegicus) (O89049 whole entry, looked up): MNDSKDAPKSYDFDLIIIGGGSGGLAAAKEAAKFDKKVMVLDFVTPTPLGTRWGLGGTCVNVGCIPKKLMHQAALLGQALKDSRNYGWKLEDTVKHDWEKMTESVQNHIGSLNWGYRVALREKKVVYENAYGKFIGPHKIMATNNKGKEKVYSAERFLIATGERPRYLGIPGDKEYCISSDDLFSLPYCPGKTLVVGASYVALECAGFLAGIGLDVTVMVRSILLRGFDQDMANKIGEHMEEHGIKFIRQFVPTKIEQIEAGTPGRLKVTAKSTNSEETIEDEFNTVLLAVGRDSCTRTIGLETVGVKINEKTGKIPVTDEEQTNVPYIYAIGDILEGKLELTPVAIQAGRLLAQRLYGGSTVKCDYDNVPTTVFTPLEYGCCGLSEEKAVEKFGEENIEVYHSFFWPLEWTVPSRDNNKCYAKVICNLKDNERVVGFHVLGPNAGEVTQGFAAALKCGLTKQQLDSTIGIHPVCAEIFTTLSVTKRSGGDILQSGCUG
Chain of Tumor susceptibility gene 101 protein (Homo sapiens) (Q99816 whole entry, looked up, the tested form may be a part): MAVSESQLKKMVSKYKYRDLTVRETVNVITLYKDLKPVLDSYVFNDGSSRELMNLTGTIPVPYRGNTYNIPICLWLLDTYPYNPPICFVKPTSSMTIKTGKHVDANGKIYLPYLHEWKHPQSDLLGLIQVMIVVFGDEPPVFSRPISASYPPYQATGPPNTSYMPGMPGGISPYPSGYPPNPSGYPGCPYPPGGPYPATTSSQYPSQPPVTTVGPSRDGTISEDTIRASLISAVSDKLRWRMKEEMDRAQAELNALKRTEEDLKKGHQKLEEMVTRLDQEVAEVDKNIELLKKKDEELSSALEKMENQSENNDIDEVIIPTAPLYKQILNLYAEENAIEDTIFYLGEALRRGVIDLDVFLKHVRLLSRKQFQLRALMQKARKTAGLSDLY
Chain of Ferritin light chain (Equus caballus) (P02791 2-175 limits assumed): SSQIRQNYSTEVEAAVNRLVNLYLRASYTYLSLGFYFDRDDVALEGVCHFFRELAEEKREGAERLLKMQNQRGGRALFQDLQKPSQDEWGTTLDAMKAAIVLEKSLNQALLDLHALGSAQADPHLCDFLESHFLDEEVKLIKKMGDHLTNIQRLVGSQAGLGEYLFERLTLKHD
Chain of ATP-dependent DNA helicase Q1 (Homo sapiens) (P46063 whole entry, looked up): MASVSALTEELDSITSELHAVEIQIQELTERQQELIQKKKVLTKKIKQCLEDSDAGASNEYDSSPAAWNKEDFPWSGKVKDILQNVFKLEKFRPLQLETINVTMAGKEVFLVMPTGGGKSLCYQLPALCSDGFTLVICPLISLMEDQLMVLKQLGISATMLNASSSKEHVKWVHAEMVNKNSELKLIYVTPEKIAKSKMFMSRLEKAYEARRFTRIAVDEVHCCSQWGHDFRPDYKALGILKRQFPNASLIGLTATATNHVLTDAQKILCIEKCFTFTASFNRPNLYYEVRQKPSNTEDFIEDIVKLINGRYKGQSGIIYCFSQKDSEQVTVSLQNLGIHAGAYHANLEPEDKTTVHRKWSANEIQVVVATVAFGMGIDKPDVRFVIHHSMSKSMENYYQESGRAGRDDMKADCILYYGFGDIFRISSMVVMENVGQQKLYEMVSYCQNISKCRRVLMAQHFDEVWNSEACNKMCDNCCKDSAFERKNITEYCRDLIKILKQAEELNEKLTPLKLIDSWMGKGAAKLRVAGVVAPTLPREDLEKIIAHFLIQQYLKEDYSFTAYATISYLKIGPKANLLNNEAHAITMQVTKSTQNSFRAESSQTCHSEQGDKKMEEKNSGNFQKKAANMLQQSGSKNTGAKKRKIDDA
Chain of DNA polymerase III PolC-type (Bacillus subtilis (strain 168)) (P13267 whole entry, looked up): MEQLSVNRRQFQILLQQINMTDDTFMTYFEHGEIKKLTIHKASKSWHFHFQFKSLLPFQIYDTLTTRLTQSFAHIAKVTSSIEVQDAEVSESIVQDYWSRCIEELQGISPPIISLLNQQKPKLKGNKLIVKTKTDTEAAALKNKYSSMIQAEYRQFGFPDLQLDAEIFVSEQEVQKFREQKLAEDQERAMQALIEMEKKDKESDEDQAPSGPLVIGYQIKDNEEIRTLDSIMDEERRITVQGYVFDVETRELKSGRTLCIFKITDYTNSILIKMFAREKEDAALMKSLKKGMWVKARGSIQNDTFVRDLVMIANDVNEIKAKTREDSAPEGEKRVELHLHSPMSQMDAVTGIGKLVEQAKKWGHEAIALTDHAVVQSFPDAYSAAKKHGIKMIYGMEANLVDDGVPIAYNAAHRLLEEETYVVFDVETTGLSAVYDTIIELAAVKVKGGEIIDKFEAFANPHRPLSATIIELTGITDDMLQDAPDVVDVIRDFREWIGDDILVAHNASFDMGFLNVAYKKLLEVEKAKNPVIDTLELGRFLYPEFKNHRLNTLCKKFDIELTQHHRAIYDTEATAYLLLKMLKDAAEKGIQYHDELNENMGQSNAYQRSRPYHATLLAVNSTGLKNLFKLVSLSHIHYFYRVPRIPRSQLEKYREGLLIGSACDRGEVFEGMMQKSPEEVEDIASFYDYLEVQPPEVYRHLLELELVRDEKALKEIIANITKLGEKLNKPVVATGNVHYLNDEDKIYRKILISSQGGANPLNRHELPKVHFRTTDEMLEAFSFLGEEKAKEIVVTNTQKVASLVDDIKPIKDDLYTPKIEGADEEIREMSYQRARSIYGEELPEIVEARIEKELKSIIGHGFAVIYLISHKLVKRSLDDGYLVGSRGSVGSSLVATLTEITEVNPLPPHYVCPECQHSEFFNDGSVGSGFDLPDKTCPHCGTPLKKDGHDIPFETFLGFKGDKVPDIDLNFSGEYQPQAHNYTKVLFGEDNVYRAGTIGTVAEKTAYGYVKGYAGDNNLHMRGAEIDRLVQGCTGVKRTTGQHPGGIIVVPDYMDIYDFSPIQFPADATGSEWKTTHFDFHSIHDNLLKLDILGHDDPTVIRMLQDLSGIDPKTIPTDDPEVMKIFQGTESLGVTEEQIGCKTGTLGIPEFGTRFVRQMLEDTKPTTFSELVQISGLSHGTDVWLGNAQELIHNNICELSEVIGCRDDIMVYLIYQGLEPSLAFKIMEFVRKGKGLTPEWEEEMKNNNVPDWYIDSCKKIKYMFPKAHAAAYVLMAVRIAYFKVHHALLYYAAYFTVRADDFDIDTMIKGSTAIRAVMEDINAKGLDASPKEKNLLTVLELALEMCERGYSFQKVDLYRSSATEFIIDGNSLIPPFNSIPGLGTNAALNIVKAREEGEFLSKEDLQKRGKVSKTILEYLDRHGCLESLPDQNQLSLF

Structure (SMILES) | outcome [1] | Potency [2] | outcome [3] | Potency [4] | Potency [5] | Potency [6] | outcome [7] | Potency [8] | outcome [9] | outcome [10] | Potency [11] | Potency [12] | Potency [13] | Potency [14] | Potency [15] | outcome [16] | Potency [17] | outcome [18]
CCCC(C(=O)OCCN(CC)CC)(c1ccccc1)c1ccccc1 | inactive | inactive | inactive | inactive | inactive | inactive | inactive | inactive | inactive | inactive | inactive |  |  |  |  |  |  | 
NCCCNCCSP(=O)(O)O | inactive | inactive | inactive | inactive | inactive | inactive | inactive | inactive | inactive | inactive |  | inactive | inactive | inactive | inactive | inactive | inactive | 
COC(=O)[C@H]1[C@H]2C[C@@H]3c4[nH]c5cc(OC)ccc5c4CCN3C[C@H]2C[C@@H](OC(=O)c2cc(OC)c(OC)c(OC)c2)[C@@H]1OC | inactive | inactive | inactive | inactive | inactive | 11.2 µM (active) |  | inactive | inactive | inactive | inactive |  |  | 0.928 µM (active) | 1.47 µM (active) | inactive | inactive | 
CN(C)CCOC(=O)COc1ccc(Cl)cc1 | inactive | inactive | inactive | inactive | inactive | inactive | inactive | inactive | inactive | inactive | inactive | inactive | inactive |  |  |  | inactive | 
NC(N)=NC(=O)Cc1c(Cl)cccc1Cl | inactive | inactive | inactive | inactive | inactive |  | inactive | inactive | inactive | inactive | inactive |  |  | 5.22 µM (active) |  |  |  | 
CSc1ccc(C(=O)c2[nH]c(=O)[nH]c2C)cc1 | inactive | inactive | inactive | inactive | inactive | inactive | inactive | inactive | inactive | inactive | inactive | inactive | inactive | inactive | inactive |  | inactive | 
Cc1nnc(SCC2=C(C(=O)O)N3C(=O)[C@@H](NC(=O)Cn4cnnn4)[C@H]3SC2)s1 | inactive | inactive | inactive | inactive | inactive | inactive |  | inactive | inactive | inactive |  | inactive | inactive | inactive | inactive |  |  | 
CCCOc1ccccc1-c1nc2n[nH]nc2c(=O)[nH]1 | inactive | inactive |  | inactive | inactive | inactive | inactive | inactive | inactive | inactive | inactive | inactive | inactive |  | inactive | inactive | inactive | inactive
C[N+](C)(C)CCOC(=O)CCC(=O)OCC[N+](C)(C)C | inactive | inactive | inactive | inactive | inactive | inactive | inactive | inactive | inactive | inactive | inactive |  | inactive | inactive | inactive | inactive | inactive | inactive
